Laboratory results reported in PMC7862700, “An all-to-all approach to the identification of sequence-specific readers for epigenetic DNA modifications on cytosine”.

What was measured:
Test in all cases: DAPPL (digital affinity profiling via proximity ligation, sequencing); 10 mM Tris-HCl pH 7.5, 50 mM NaCl, 1 mM DTT, 4% glycerol, room temperature, 30 min; GST-TFs on glutathione beads, 16-mer random dsDNA library, 0.1% formaldehyde crosslink after washing; high values mean tight binding
[1] = target: T1, FEV (Homo sapiens, UniProt Q99581 1-238); details: protein: recombinant; tags: N-terminal GST; dsDNA, one strand shown
T1 sequence: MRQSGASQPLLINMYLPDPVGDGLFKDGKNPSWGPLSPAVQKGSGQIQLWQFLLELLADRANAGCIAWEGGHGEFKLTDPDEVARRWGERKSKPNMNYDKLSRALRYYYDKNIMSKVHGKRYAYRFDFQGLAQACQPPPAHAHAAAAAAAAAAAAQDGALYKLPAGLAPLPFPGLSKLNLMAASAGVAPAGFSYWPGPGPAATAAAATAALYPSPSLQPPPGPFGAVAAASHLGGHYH
Method in brief: (§1)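 Human transcription factors fused to GST were expressed in yeast, captured on glutathione beads, given DNA barcodes and pooled with a GST-only negative control. Pools were incubated with 200 nmole of a 16-mer random double-stranded DNA library in Tris/NaCl/DTT/glycerol buffer at room temperature for 30 min. They were then washed, crosslinked with 0.1% formaldehyde, proximity-ligated (BsaI/T4 ligase, 1 h, 37 °C), PCR-amplified and sequenced on an Illumina NextSeq500. Binding signal is each 6-mer's read frequency for a factor divided by its frequency for the GST control.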

[2] = target: ETV5 (Homo sapiens, UniProt P41161 1-510); details: protein: recombinant; tags: N-terminal GST; dsDNA, one strand shown
Method in brief: as §1

[3] = target: HSF1 (Homo sapiens, UniProt Q00613 1-529); details: protein: recombinant; tags: N-terminal GST; chain copies: 3; dsDNA, one strand shown
Method in brief: as §1

[4] = target: T2, SPIC (Homo sapiens, UniProt Q8N5J4 1-248); details: protein: recombinant; tags: N-terminal GST; dsDNA, one strand shown
T2 sequence: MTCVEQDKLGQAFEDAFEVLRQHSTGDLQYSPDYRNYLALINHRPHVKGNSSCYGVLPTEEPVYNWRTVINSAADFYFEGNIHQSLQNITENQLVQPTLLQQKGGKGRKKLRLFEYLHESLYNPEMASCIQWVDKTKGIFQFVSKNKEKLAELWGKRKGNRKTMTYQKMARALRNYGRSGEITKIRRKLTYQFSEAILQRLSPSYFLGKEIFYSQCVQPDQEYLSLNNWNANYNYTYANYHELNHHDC
Method in brief: as §1

[5] = target: ELF4 (Homo sapiens, UniProt Q99607 1-663); details: protein: recombinant; tags: N-terminal GST; dsDNA, one strand shown
Method in brief: as §1

[6] = target: T3, ELK4 (Homo sapiens, UniProt P28324-2 1-405); details: protein: recombinant; tags: N-terminal GST; dsDNA, one strand shown
T3 sequence: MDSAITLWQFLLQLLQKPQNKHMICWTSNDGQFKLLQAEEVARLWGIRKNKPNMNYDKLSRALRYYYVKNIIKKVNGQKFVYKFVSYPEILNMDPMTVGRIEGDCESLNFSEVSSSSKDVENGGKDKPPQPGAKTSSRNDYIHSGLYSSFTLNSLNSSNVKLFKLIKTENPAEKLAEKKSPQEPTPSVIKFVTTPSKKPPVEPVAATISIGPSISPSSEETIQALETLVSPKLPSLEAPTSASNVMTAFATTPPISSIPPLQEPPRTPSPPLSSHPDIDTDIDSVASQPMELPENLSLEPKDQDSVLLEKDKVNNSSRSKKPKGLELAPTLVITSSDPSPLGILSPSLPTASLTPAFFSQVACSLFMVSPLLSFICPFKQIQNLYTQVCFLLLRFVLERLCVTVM
Method in brief: as §1

[7] = target: T4, ETV2 (Homo sapiens, UniProt O00321 1-342); details: protein: recombinant; tags: N-terminal GST; dsDNA, one strand shown
T4 sequence: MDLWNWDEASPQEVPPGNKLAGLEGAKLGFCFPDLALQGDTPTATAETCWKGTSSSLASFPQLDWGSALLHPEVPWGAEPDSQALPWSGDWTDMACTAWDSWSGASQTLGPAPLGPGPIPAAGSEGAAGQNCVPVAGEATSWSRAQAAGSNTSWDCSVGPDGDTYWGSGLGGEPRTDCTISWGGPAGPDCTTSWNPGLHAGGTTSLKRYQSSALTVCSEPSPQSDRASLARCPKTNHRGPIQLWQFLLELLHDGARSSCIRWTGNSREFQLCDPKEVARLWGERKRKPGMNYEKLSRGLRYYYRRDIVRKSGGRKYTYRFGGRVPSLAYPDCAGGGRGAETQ
Method in brief: as §1

[8] = target: T5, ELF3 (Homo sapiens, UniProt P78545 1-371); details: protein: recombinant; tags: N-terminal GST; dsDNA, one strand shown
T5 sequence: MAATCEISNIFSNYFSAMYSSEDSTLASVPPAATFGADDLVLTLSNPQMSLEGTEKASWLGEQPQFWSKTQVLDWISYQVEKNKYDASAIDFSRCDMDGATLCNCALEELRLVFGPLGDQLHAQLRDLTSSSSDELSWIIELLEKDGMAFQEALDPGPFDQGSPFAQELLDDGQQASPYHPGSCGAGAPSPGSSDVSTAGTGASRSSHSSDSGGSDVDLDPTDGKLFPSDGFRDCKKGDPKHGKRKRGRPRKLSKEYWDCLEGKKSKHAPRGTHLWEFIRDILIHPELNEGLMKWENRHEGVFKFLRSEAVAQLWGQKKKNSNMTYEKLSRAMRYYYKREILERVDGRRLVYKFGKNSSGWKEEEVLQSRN
Method in brief: as §1

[9] = target: CRX (Homo sapiens, UniProt O43186 1-299); details: protein: recombinant; tags: N-terminal GST; dsDNA, one strand shown
Method in brief: as §1

[10] = target: ETV1 (Homo sapiens, UniProt P50549 1-477); details: protein: recombinant; tags: N-terminal GST; dsDNA, one strand shown
Method in brief: as §1

[11] = target: T6, ERF (Homo sapiens, UniProt P50548 1-548); details: protein: recombinant; tags: N-terminal GST; dsDNA, one strand shown
T6 sequence: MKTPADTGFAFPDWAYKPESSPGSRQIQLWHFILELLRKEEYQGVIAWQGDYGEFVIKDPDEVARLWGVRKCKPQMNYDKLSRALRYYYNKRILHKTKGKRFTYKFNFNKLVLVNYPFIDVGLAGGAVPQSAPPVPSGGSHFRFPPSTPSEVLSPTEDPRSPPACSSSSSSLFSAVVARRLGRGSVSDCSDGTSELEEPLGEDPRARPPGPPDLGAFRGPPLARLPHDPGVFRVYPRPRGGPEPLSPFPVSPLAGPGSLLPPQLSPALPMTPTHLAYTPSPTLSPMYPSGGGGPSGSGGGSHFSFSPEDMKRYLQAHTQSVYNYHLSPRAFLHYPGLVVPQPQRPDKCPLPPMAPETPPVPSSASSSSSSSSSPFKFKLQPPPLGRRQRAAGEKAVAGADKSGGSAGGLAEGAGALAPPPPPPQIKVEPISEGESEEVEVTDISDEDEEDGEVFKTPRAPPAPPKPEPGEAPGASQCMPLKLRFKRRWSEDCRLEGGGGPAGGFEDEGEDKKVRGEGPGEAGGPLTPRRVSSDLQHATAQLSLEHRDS
Method in brief: as §1

[12] = target: T7, ETV3L (Homo sapiens, UniProt Q6ZN32 1-361); details: protein: recombinant; tags: N-terminal GST; dsDNA, one strand shown
T7 sequence: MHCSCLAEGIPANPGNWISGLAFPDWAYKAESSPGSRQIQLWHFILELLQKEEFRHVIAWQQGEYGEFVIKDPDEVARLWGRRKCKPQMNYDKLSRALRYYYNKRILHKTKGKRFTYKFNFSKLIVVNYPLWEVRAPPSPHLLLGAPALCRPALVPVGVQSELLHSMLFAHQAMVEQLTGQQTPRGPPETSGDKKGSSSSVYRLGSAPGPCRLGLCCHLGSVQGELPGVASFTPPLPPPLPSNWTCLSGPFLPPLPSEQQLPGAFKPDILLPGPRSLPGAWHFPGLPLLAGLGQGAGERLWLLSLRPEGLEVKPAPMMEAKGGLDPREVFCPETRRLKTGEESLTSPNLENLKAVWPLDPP
Method in brief: as §1

[13] = target: T8, ETS2 (Homo sapiens, UniProt P15036 1-469); details: protein: recombinant; tags: N-terminal GST; dsDNA, one strand shown
T8 sequence: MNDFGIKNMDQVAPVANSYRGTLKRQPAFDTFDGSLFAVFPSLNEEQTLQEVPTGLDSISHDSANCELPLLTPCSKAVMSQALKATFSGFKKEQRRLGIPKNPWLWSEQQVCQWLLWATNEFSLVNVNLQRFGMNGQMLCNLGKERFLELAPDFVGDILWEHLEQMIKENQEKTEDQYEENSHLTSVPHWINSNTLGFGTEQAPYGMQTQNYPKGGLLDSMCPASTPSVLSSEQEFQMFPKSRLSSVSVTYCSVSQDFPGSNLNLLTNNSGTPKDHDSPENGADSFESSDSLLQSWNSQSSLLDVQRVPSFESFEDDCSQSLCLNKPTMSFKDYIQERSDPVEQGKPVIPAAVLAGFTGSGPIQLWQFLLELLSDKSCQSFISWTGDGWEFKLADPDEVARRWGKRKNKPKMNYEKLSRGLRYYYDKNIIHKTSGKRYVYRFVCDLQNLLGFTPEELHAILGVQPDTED
Method in brief: as §1

[14] = target: T9, SPDEF (Homo sapiens, UniProt O95238 1-335); details: protein: recombinant; tags: N-terminal GST; dsDNA, one strand shown
T9 sequence: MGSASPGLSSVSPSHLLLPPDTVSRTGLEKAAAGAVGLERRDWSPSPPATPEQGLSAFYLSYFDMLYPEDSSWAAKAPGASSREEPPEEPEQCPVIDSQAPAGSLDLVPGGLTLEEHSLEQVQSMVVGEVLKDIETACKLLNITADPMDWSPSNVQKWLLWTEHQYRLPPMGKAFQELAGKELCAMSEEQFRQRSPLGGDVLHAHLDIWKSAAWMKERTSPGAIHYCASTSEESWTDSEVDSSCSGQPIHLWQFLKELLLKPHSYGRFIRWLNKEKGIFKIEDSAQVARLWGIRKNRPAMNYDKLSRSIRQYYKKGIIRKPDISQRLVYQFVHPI
Method in brief: as §1

[15] = target: T10, ETV7 (Homo sapiens, UniProt Q9Y603 1-341); details: protein: recombinant; tags: N-terminal GST; dsDNA, one strand shown
T10 sequence: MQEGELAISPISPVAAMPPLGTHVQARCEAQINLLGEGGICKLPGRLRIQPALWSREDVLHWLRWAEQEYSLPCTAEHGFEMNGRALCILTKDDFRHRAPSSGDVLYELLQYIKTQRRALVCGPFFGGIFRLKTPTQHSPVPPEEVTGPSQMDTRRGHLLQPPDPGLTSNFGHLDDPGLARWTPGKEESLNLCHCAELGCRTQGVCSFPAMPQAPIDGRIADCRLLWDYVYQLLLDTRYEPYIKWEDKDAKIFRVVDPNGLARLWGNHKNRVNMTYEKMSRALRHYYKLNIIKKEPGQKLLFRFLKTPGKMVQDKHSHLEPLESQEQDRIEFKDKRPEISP
Method in brief: as §1

[16] = target: T11, ELF5 (Homo sapiens, UniProt Q9UKW6-2 1-255); details: protein: recombinant; tags: N-terminal GST; dsDNA, one strand shown
T11 sequence: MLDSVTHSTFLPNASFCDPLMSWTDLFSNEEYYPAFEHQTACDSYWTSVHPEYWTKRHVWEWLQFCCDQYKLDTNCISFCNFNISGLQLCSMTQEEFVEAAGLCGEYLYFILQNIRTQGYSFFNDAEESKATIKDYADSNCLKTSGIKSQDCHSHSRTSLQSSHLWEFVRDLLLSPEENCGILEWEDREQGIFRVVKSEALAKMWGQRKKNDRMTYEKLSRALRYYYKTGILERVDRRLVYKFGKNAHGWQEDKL
Method in brief: as §1

[17] = target: T12, ETV3 (Homo sapiens, UniProt P41162-2 1-143); details: protein: recombinant; tags: N-terminal GST; dsDNA, one strand shown
T12 sequence: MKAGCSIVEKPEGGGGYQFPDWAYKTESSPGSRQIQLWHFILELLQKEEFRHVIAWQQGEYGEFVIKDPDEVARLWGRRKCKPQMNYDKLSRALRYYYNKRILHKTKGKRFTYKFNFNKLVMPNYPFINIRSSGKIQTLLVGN
Method in brief: as §1

[18] = target: ETV6 (Homo sapiens, UniProt P41212 1-452); details: protein: recombinant; tags: N-terminal GST; dsDNA, one strand shown
Method in brief: as §1

CRX, sequence (O43186 whole entry): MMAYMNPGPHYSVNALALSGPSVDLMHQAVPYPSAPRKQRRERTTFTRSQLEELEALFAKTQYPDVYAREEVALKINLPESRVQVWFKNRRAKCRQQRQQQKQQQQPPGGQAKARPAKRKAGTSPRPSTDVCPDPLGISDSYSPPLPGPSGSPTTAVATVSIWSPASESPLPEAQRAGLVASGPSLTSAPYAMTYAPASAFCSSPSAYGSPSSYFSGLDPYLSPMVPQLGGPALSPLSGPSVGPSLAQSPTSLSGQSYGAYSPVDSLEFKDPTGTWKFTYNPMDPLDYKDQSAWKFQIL
ETV5, sequence (P41161 whole entry): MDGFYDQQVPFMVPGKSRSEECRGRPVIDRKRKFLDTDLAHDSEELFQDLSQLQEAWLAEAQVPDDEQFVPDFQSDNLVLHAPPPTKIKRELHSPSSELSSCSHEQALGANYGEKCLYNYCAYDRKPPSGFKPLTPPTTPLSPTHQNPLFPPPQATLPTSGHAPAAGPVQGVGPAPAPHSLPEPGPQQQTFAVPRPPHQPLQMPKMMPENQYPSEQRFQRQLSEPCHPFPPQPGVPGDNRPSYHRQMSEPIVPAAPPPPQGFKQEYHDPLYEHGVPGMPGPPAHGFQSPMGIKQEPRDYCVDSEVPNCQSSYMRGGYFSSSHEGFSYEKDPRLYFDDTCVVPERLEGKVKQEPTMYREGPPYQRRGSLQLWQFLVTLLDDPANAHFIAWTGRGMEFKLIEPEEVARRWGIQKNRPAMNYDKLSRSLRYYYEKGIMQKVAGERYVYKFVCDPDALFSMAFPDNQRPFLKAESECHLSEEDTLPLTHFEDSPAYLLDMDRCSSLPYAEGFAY
ETV1, sequence (P50549 whole entry): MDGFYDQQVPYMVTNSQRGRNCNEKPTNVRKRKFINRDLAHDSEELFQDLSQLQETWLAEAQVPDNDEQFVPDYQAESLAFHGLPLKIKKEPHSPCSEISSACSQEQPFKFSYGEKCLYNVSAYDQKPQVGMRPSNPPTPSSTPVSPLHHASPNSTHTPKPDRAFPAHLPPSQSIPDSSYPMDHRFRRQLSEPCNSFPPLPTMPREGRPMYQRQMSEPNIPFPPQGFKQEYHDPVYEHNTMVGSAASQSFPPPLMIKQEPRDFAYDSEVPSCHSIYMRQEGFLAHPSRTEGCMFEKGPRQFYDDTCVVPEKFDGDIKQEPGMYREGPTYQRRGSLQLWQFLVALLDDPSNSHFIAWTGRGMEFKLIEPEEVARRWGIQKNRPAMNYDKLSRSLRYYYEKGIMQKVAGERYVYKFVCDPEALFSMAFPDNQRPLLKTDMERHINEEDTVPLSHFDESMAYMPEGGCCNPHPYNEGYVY
HSF1, sequence (Q00613 whole entry): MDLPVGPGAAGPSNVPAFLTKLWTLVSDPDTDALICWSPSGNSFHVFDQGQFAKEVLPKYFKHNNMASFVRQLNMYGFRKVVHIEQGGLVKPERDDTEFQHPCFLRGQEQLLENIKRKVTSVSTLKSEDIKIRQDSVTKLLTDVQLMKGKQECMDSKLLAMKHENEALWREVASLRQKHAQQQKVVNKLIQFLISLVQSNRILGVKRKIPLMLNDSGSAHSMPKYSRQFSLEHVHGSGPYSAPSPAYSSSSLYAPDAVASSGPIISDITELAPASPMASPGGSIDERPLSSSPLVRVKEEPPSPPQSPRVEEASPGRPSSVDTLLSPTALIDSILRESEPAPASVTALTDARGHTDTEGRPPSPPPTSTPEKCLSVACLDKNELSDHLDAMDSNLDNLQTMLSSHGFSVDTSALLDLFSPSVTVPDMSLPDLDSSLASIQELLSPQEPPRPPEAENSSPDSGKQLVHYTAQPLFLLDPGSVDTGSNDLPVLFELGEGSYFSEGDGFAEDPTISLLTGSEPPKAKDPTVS
ELF4, sequence (Q99607 whole entry): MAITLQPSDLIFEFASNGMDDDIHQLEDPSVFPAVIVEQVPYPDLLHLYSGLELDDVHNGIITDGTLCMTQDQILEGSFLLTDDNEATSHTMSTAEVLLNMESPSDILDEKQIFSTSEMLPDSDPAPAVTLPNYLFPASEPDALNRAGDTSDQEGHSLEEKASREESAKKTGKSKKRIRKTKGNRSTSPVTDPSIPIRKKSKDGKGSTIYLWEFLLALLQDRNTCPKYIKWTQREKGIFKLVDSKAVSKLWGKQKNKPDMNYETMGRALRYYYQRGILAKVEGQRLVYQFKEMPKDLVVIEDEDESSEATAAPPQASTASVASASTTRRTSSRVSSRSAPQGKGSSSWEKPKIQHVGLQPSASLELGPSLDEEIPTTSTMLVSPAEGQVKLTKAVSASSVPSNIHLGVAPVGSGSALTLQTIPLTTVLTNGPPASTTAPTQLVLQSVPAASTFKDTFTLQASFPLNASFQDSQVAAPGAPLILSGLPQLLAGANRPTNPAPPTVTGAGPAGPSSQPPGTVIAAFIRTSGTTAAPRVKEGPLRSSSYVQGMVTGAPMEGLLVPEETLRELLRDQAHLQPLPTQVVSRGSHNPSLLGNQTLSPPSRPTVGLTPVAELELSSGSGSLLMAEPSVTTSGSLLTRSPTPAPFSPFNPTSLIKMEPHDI
ETV6, sequence (P41212 whole entry): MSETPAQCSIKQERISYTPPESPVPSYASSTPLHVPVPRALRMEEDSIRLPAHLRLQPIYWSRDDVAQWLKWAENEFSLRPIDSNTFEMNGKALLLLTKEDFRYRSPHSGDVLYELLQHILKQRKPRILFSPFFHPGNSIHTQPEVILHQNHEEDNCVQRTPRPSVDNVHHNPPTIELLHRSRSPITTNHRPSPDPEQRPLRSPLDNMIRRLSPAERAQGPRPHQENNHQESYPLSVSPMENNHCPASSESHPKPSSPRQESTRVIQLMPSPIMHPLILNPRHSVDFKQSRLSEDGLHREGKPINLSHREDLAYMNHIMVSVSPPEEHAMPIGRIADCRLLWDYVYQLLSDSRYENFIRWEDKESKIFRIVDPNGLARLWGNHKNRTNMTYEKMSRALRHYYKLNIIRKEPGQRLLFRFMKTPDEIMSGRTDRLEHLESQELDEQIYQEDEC

Sequence	binding signal [1]	binding signal [2]	binding signal [3]	binding signal [4]	binding signal [5]	binding signal [6]	binding signal [7]	binding signal [8]	binding signal [9]	binding signal [10]	binding signal [11]	binding signal [12]	binding signal [13]	binding signal [14]	binding signal [15]	binding signal [16]	binding signal [17]	binding signal [18]
CAATCT	1.2 fold enrichment (6-mer frequency, TF over GST control)	1.21 fold enrichment (6-mer frequency, TF over GST control)	1.48 fold enrichment (6-mer frequency, TF over GST control)	1.19 fold enrichment (6-mer frequency, TF over GST control)	1.2 fold enrichment (6-mer frequency, TF over GST control)	1.2 fold enrichment (6-mer frequency, TF over GST control)	1.3 fold enrichment (6-mer frequency, TF over GST control)	1.19 fold enrichment (6-mer frequency, TF over GST control)	1.42 fold enrichment (6-mer frequency, TF over GST control)	1.26 fold enrichment (6-mer frequency, TF over GST control)	1.21 fold enrichment (6-mer frequency, TF over GST control)	1.14 fold enrichment (6-mer frequency, TF over GST control)	1.18 fold enrichment (6-mer frequency, TF over GST control)	1.03 fold enrichment (6-mer frequency, TF over GST control)	1.25 fold enrichment (6-mer frequency, TF over GST control)	1.16 fold enrichment (6-mer frequency, TF over GST control)	1.19 fold enrichment (6-mer frequency, TF over GST control)	1.19 fold enrichment (6-mer frequency, TF over GST control)
CGTACT	1.17 fold enrichment (6-mer frequency, TF over GST control)	1.22 fold enrichment (6-mer frequency, TF over GST control)	1.05 fold enrichment (6-mer frequency, TF over GST control)	1.12 fold enrichment (6-mer frequency, TF over GST control)	1.25 fold enrichment (6-mer frequency, TF over GST control)	1.22 fold enrichment (6-mer frequency, TF over GST control)	1.35 fold enrichment (6-mer frequency, TF over GST control)	1.15 fold enrichment (6-mer frequency, TF over GST control)	1.07 fold enrichment (6-mer frequency, TF over GST control)	1.34 fold enrichment (6-mer frequency, TF over GST control)	1.27 fold enrichment (6-mer frequency, TF over GST control)	1.1 fold enrichment (6-mer frequency, TF over GST control)	1.23 fold enrichment (6-mer frequency, TF over GST control)	1.11 fold enrichment (6-mer frequency, TF over GST control)	1.1 fold enrichment (6-mer frequency, TF over GST control)	1.2 fold enrichment (6-mer frequency, TF over GST control)	1.2 fold enrichment (6-mer frequency, TF over GST control)	1.2 fold enrichment (6-mer frequency, TF over GST control)
